Laboratory results as given in PubChem BioAssay (Tox21).
Results filed as inconclusive are left out. The source made the active and inactive calls. The call rests on the fitted dose curve.

Assay: qHTS assay to identify small molecule antagonists of the estrogen receptor alpha (ER-alpha) signaling pathway using the BG1 cell line (AID 743080);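 further: BG1 cells stimulated with 17beta-estradiol alongside compound; nearly all actives have a fitted effect of over 25% in size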
Settings: BG1Luc4E2 ERE-luciferase antagonist mode, luminescence; series mostly up to 70.3 µM; activity change, negative = inhibition: at the top concentration
Description: National Center for Advancing Translational Sciences [NCATS]
NIH Chemical Genomics Center [NCGC]
U.S. Environmental Protection Agency [EPA]
National Institutes of Environmental Health Sciences [NIEHS]
National Toxicology Program [NTP]
U.S. Food and Drug Administration [FDA]
Estrogen receptor (ER), a nuclear hormone receptor, plays an important role in development, metabolic homeostasis and reproduction. Endocrine disrupting chemicals (EDCs) and their interactions with steroid hormone receptors like ER causes disruption of normal endocrine function. Therefore, it is important to understand the effect of environmental chemicals on the ER signaling pathway. To identify ER antagonists, BG1-Luc-4E2 cell line (provided by Dr. Michael Denison from University of California) has been used to screen the Tox21 10K compound library. BG1Luc4E2 cell line endogenously expresses full-length ER-alpha and is stably transfected with a plasmid containing four estrogen responsive elements (ERE) upstream of a luciferase reporter gene.
Tox21 Assay Protocol Summary:
BG1-Luc-4E2 cells were cultured in phenol red free assay medium containing 10% charcoal stripped FBS for 5 days before the assay was performed. The cells were dispensed at 4,000 cells/4 uL of assay medium per well into white wall/solid-bottom 1536-well plates using a Multidrop Combi (ThermoFisher Scientific, Waltham, MA) dispenser. The assay plates were incubated at a 37C and 5% CO2 for 24 h, and then 23 nL of compounds dissolved in DMSO, positive controls or DMSO only was transferred to the assay plate using a Pintool station (Kalypsys, San Diego, CA), followed by addition of 1 uL of 17beta-estradiol in assay medium using a Flying Reagent Dispenser (Aurora Discovery, San Diego, CA). After the plates were incubated at 37 C and 5% CO2 for 21.5 h, 1 uL of CellTiter-Fluor reagent (Promega, Madison, WI) of measuring cytotoxicity was added using Flying Reagent Dispenser (FRD) to each well. The assay plates were incubated at 37 C and 5% CO2 for additional 30 min and the fluorescence intensity was quantified by a ViewLux plate reader (PerkinElmer, Shelton, CT). For measuring luciferase reporter gene activity, 4 uL of ONE-Glo reagent (Promega) was added to each plate using an FRD and luminescence was quantified by a ViewLux plate reader after 30 min incubation at room temperature.
On the % scale 0 is the no-effect control and ±100 the full control effect.

Structure (SMILES)	activity change, negative = inhibition	Potency
O=C(NC(Cc1cc(=O)[nH]c2ccccc12)C(=O)O)c1ccc(Cl)cc1 (stereo not given)	3.02% (inactive)	–
C=CCOC(=O)COCCC(C)C	-3.83% (inactive)	–
CCN(CC)CCNC(=O)c1cc(Cl)c(N)cc1OC	14.9% (inactive)	–
N[C@@H](Cc1cc(I)c(O)c(I)c1)C(=O)O	-0.999% (inactive)	–
Cc1ccc(N(CC2=NCCN2)c2cccc(O)c2)cc1	0.16% (inactive)	–
CCCCCCCCCCCCCCN(C)C	0.841% [at 32.5 µM] (inactive)	–
O=C(Nc1ccc(C(=O)O)c(O)c1)c1ccccc1	-1.18% (inactive)	–
O=C(O)CNC(=O)c1ccccc1I	-7.11% (inactive)	–
CC(C)C1CCC(C(=O)N[C@H](Cc2ccccc2)C(=O)O)CC1 (stereo not given in full)	-5.85% (inactive)	–
CC[C@H]1OC(=O)[C@H](C)[C@@H](O[C@H]2C[C@@](C)(OC)[C@@H](O)[C@H](C)O2)[C@H](C)[C@@H](O[C@@H]2O[C@H](C)C[C@H](N(C)C)[C@H]2O)[C@](C)(O)C[C@@H](C)/C(=N\OCOCCOC)[C@H](C)[C@@H](O)[C@]1(C)O	–	inactive
CC(C)c1ccc(C(=O)N=C(N)N)cc1S(C)(=O)=O	17.9% (inactive)	–
CC(C)OC(=O)c1ccccc1C(=O)OC(C)C	-5.17% (inactive)	–
Nc1ccc(N=Nc2ccc(N)cc2)cc1	0.701% (inactive)	–
CC1=CC[C@@H]2C[C@H]1C2(C)C	-1.13% [at 18.2 µM] (inactive)	–
ClC1=C(Cl)C1(Cl)Cl	-0.31% [at 95 µM] (inactive)	–
O=[N+]([O-])c1ccc2ncccc2c1	0.65% (inactive)	–
CCSC(=O)N(CC)CC	10.9% (inactive)	–
O=NN(CCCl)C(=O)NCCCl	-2.38% (inactive)	–
Nc1cccc2c(N)cccc12	-25% (inactive)	–
CC(C)c1ccc(C#N)cc1	0.621% (inactive)	–

Structure (SMILES)	activity change, negative = inhibition	Potency
Nc1ccc(F)cc1	-1.16% [at 95 µM] (inactive)	–
Cc1ccc(Nc2c(F)cccc2Cl)c(CC(=O)O)c1	11.2% (inactive)	–
COc1ccc(CCN(C)CCCN2CCc3cc(OC)c(OC)cc3CC2=O)cc1OC	-5.65% (inactive)	–
CC(=O)c1ccc[nH]1	7% (inactive)	–
CCCCCCCCCCCSCC(=O)O	-21.9% (inactive)	–
CCC(C)(C)C(=O)O	-4.06% (inactive)	–
O=C(O)CO	8.8% (inactive)	–
Cc1ccc(S(=O)(=O)NC(=O)NC2CCCCC2)cc1	-2.62% (inactive)	–
CC(C)N=C=NC(C)C	3.63% (inactive)	–
CC(=O)NNC(C)=O	8.06% [at 95 µM] (inactive)	–
CCCCCCC(O)CCOC(C)=O (stereo not given)	-17.9% [at 260 µM] (inactive)	–
O=C(O)c1cccc(Oc2ccccc2)c1	5.08% (inactive)	–
CC(CCc1ccc(O)cc1)NCCc1ccc(O)c(O)c1 (stereo not given)	-14.6% (inactive)	–
Cc1cccc2sc(N)nc12	-7.25% [at 95 µM] (inactive)	–
O=C(CCS)OCC(COC(=O)CCS)(COC(=O)CCS)COC(=O)CCS	-0.0935% (inactive)	–
NC(=O)c1ccccc1[N+](=O)[O-]	1.16% [at 95 µM] (inactive)	–
CC1C(C)(C)C2=C(C(=O)CCC2)C1(C)C (stereo not given)	-7.57% (inactive)	–
FC(F)(F)C(F)(F)C(F)(F)C(F)(F)CCI	6.85% [at 32.5 µM] (inactive)	–
CS(=O)(=O)c1ccc([C@@H](C[C@H]2CCC(=O)C2)C(=O)Nc2cnccn2)cc1Cl	6.48% (inactive)	–
CC1CCc2nccnc21 (stereo not given)	1.78% (inactive)	–
